GRK2 aptamer HTS – compounds blocking aptamer binding on GRK2 – biochemical, human GRK2, bead flow cytometry, HTS, primary screen; AID 488847, 2010; Beta-adrenergic receptor kinase 1 (Homo sapiens), P25098; FAM-aptamer displacement from GRK2; 0.59% of 330,000 active; inhibition of aptamer binding, % at 10 µM;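 active = inhibition of aptamer binding above 40%, roughly 3 SD of noise, on plates passing a quality check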;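 also: median bead fluorescence of bound FAM aptamer so fluorescent compounds give negative values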
Target sequence (P25098 whole entry, looked up): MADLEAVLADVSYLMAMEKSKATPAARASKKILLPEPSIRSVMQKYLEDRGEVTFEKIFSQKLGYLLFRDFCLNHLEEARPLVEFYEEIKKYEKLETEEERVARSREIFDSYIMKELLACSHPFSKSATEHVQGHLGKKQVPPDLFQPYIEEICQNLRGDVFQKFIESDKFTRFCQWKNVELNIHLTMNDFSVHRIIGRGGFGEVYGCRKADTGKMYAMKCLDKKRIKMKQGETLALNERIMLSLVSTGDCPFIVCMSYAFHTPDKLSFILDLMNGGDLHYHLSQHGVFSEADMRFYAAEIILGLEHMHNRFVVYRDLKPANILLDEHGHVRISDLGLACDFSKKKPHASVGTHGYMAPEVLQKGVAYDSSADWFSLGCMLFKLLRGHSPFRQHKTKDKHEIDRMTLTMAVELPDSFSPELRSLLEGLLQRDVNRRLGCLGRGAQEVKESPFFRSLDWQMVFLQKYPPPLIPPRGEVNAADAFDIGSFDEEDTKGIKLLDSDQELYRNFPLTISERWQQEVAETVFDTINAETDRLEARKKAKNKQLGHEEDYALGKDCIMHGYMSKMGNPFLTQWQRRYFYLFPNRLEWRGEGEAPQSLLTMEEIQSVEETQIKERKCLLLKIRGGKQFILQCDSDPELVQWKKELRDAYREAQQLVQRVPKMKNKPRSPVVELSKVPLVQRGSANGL
MIN6 prolif – inducers of MIN6 beta-cell proliferation, primary screen, ATP luminescence, uHTS. MIN6 cells proliferation, ATPlite luminescence, 48 h; cells starved in 0.2% serum; 100% = growth in 10% serum. proliferation, % at 10 µM. 0.29% of 330,000 active;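 active = compounds whose signal lies at least 3.5 SD above the mean of all wells on their plate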;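 also: 0% = DMSO-treated cells in low-serum medium and 100% = 10% serum control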
Platelet DG rel – inhibitors of platelet dense granule secretion, primary screen, cell-based, MLPCN, human platelets | human platelet-rich plasma, SFLLRN dense granule ATP release, luminescence | inhibition, %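 (compounds screened at 7.5 µM in platelet-rich plasma)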 | 0.22% of 300,000 active | AID 1663, 2009;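 active = mean replicate score, as percent of positive control, at or above 50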
NTR1 ag – agonists of human NTR1, primary screen, imaging, U2OS cells, beta-arrestin-GFP, high content; Neurotensin receptor type 1 (Homo sapiens), P30989; NTR1-U2OS beta-arrestin-GFP spot imaging, agonist mode; activation, % at 20 µM; 0.17% of 330,000 active;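 active = activation at or above 40% of the spot to cytoplasm intensity ratio, with at least 20 cells analyzed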;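 also: 0% = DMSO without peptide and 100% = 100 nM NTR1 peptide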
GRK2 CP1 – GRK2 aptamer-displacing inhibitors, retest, confirmation, biochemical, cherry pick 1, bead flow cytometry; shares compounds with GRK2 aptamer HTS; bead-bound GRK2, FAM-aptamer displacement; aptamer displacement, % at 10 µM; 4% of 2,000 active;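 active = aptamer displacement above 40%, near three times the noise of non-fluorescent compounds, on plates passing quality checks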;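 also: negative values mostly reflect intrinsic compound fluorescence rather than true enhancement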
Aptamer quench SP – quenches fluorescent RNA aptamer, GRK2 hit artifact; fluorescence response (% of DMSO), % at 10 µM; Carboxyfluorescein RNA aptamer on beads, flow cytometry quenching; hits give low values; 2,000 tested, under 10 active; shares compounds with GRK2 aptamer HTS;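 active = compounds that quench the bead-bound fluorescent RNA probe, cutting fluorescence to under half of the solvent control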;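 also: counterscreen run without GRK2 so only probe quenching by compound is measured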
* hit, by the source's call. Hits are enriched below; roughly 1.2% of the tested compounds scored in any of these assays.

How did CC(=O)c1cccc(NC(=O)c2cc(-c3ccc(F)cc3)on2)c1 do in these assays?
GRK2 aptamer HTS: 0; MIN6 prolif: -1; Platelet DG rel: 7; NTR1 ag: -1; GRK2 CP1: -1; Aptamer quench SP: 97

How did COc1ccccc1NC(=O)Cc1csc(NC(=S)Nc2ccccc2)n1 do in these assays?
GRK2 aptamer HTS: 58*; MIN6 prolif: -4; Platelet DG rel: 2; NTR1 ag: 10; GRK2 CP1: 2; Aptamer quench SP: 99

How did O=C(O)c1ccc(/C=N/Nc2nc3ccccc3[nH]2)cc1 do in these assays?
GRK2 aptamer HTS: 95*; MIN6 prolif: -2; Platelet DG rel: 24; NTR1 ag: -1; GRK2 CP1: -14; Aptamer quench SP: 149

What do the screens show for `Cc1nc2nc(SCC(=O)c3ccc([N+](=O)[O-])cc3)[nH]c2cc1Br`?
GRK2 aptamer HTS: 0; MIN6 prolif: -2; Platelet DG rel: -4; NTR1 ag: 2

Results for O=C(CN1C(=O)NC(Cc2ccccc2)C1=O)Nc1ccc(F)cc1 (configuration not stated) ?
GRK2 aptamer HTS: 4; MIN6 prolif: -2; Platelet DG rel: 4; NTR1 ag: -1

Results for CN(CCCNC(=O)Cn1c(=O)c2cccn2c2ccccc21)Cc1ccccc1 ?
GRK2 aptamer HTS: 0; MIN6 prolif: 1; Platelet DG rel: -9; NTR1 ag: 0

What do the screens show for `CCN(c1ccccc1)S(=O)(=O)c1ccc(OC)c(NC(=O)c2cc(F)c(F)c(F)c2F)c1`?
GRK2 aptamer HTS: 1; MIN6 prolif: -2; NTR1 ag: 1

How did O=C(COC(=O)C1CC1)Nc1ccc(Cl)cn1 do in these assays?
GRK2 aptamer HTS: 53*; MIN6 prolif: 0; NTR1 ag: 1; GRK2 CP1: 4; Aptamer quench SP: 96

How did O=C(CCCc1ccccc1)Nc1nncs1 do in these assays?
GRK2 aptamer HTS: 0; MIN6 prolif: -3; Platelet DG rel: -10; NTR1 ag: 0

How did CCCc1cc(=O)oc2cc(OCC(=O)Nc3ccc(S(N)(=O)=O)cc3)ccc12 do in these assays?
GRK2 aptamer HTS: 2; MIN6 prolif: -1; Platelet DG rel: 9; NTR1 ag: -1

Results for Cc1c(NS(=O)(=O)c2cccc(C(=O)NCc3ccccc3Cl)c2)c(=O)n(-c2ccccc2)n1C ?
MIN6 prolif: 3; NTR1 ag: 1; GRK2 CP1: 1; Aptamer quench SP: 100

Results for CCc1noc(C)c1C(=O)N1CCSC1=Nc1cccc(Cl)c1C ?
GRK2 aptamer HTS: 0; MIN6 prolif: -5; Platelet DG rel: 0; NTR1 ag: 2

How did Cc1cccc(NC(=O)COC(=O)c2ccc(S(=O)(=O)N3CCCCCC3)cc2)c1 do in these assays?
MIN6 prolif: 0; NTR1 ag: 1; GRK2 CP1: -2; Aptamer quench SP: 99

Results for CCN(CC)CCCN(C(=O)c1ccco1)c1nc(-c2ccc(Cl)cc2)cs1 ?
GRK2 aptamer HTS: 66*; MIN6 prolif: -5; Platelet DG rel: -6; NTR1 ag: 1; GRK2 CP1: -15; Aptamer quench SP: 99

Results for CCOc1ccc(C(=O)c2nc3c(n2O)CCCC3)cc1 ?
GRK2 aptamer HTS: 25; MIN6 prolif: 0; Platelet DG rel: 11; NTR1 ag: 2; GRK2 CP1: -1; Aptamer quench SP: 104

Results for O=C(CSc1nnc(NC(=O)Cc2ccc(F)cc2)s1)NCc1ccco1 ?
GRK2 aptamer HTS: 2; MIN6 prolif: 0; Platelet DG rel: 0; NTR1 ag: 0

What do the screens show for `COc1ccc(/C=C/C(=O)OCC(=O)NCC2CCCO2)cc1` (configuration not stated)?
GRK2 aptamer HTS: 0; MIN6 prolif: -1; Platelet DG rel: -4; NTR1 ag: -1

Compound activity from PubChem.
